# Test results reported in the supplement of paper PMC8728848.
# The sample as a whole holds a higher share of the strongest signals than the screen did.
# B1: Gal 2 (Canis lupus) (protein)
# chain: MSGKFEVMNMDMKLGGTLKIKGKIAGDADGFVINLGQGSDKLNLHFNPRFHESVIVCNSRNWGQEQRDKHMCFSPGSEVKFTVTFENDGFKVKLPDGHQLTFPNRLGHSHLSYLGVQGGLKVSSFKIE
# Experiments:
# Experiment in all cases: glycan array binding signal (z-score within array); higher = stronger binding
# Conditions in all cases: glycan notation: IUPAC condensed, linker removed
# [1] = target: Fuc(a1-2)Gal(b1-3)GalNAc(b1-4)[Neu5Ac(a2-3)]Gal(b1-4)Glc
# Procedure, shortened: (§1)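 Columns mapping to the same glycan were averaged after glycan names were converted to IUPAC-condensed notation. The data come from 3228 arrays in the Consortium for Functional Glycomics database, limited to those with an available protein sequence. Binding is reported as a within-array Z-score averaged across arrays of one protein sequence and across linkers.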
# [2] = target: Fuc(a1-2)Gal(b1-3)[Fuc(a1-4)]GlcNAc(b1-3)[Fuc(a1-3)[Gal(b1-4)]GlcNAc(b1-6)]Gal(b1-4)Glc
# Procedure, shortened: as §1
# [3] = target: Fuc(a1-2)Gal(b1-4)GlcNAc(b1-2)Man(a1-3)[Fuc(a1-2)Gal(b1-4)GlcNAc(b1-2)Man(a1-6)]Man(b1-4)GlcNAc(b1-4)GlcNAc
# Procedure, shortened: as §1
# [4] = target: Fuc(a1-2)Gal(b1-4)GlcNAc(b1-2)Man(a1-3)[Fuc(a1-2)Gal(b1-4)GlcNAc(b1-2)Man(a1-6)]Man(b1-4)GlcNAc(b1-4)[Fuc(a1-6)]GlcNAc
# Procedure, shortened: as §1
# [5] = target: Fuc(a1-2)Gal(b1-4)GlcNAc(b1-3)Gal(b1-4)GlcNAc(b1-3)Gal(b1-4)GlcNAc
# Procedure, shortened: as §1
# [6] = target: Fuc(a1-2)Gal(b1-4)[Fuc(a1-3)]GlcNAc(b1-2)Man(a1-3)[Fuc(a1-2)Gal(b1-4)[Fuc(a1-3)]GlcNAc(b1-2)Man(a1-6)]Man(b1-4)GlcNAc(b1-4)GlcNAc
# Procedure, shortened: as §1
# [7] = target: Fuc(a1-2)Gal(b1-4)[Fuc(a1-3)]GlcNAc(b1-3)GalNAc
# Procedure, shortened: as §1
# [8] = target: Fuc(a1-2)[Gal(a1-3)]Gal(b1-4)GlcNAc
# Procedure, shortened: as §1
# [9] = target: Fuc(a1-2)[Gal(a1-3)]Gal(b1-4)GlcNAc(b1-2)Man(a1-3)[Fuc(a1-2)[Gal(a1-3)]Gal(b1-4)GlcNAc(b1-2)Man(a1-6)]Man(b1-4)GlcNAc(b1-4)GlcNAc
# Procedure, shortened: as §1
# [10] = target: Fuc(a1-2)[Gal(a1-3)]Gal(b1-4)GlcNAc(b1-2)Man(a1-3)[Fuc(a1-2)[Gal(a1-3)]Gal(b1-4)GlcNAc(b1-2)Man(a1-6)]Man(b1-4)GlcNAc(b1-4)[Fuc(a1-6)]GlcNAc
# Procedure, shortened: as §1
# [11] = target: Fuc(a1-2)[Gal(a1-3)]Gal(b1-4)[Fuc(a1-3)]GlcNAc(b1-3)GalNAc
# Procedure, shortened: as §1
# [12] = target: Fuc(a1-2)[GalNAc(a1-3)]Gal
# Procedure, shortened: as §1
# [13] = target: Fuc(a1-2)[GalNAc(a1-3)]Gal(b1-3)GalNAc(a1-3)[Fuc(a1-2)]Gal(b1-4)GlcNAc
# Procedure, shortened: as §1
# [14] = target: Gal(a1-3)Gal(b1-3)GlcNAc(b1-2)Man(a1-3)[Gal(a1-3)Gal(b1-3)GlcNAc(b1-2)Man(a1-6)]Man(b1-4)GlcNAc(b1-4)GlcNAc
# Procedure, shortened: as §1
# [15] = target: Gal(a1-3)Gal(b1-4)[Fuc(a1-3)]GlcNAc(b1-2)Man(a1-3)[Gal(a1-3)Gal(b1-4)[Fuc(a1-3)]GlcNAc(b1-2)Man(a1-6)]Man(b1-4)GlcNAc(b1-4)GlcNAc
# Procedure, shortened: as §1
# [16] = target: Gal(b1-3)GlcNAc(b1-2)Man(a1-3)[Gal(b1-3)GlcNAc(b1-2)Man(a1-6)]Man(b1-4)GlcNAc(b1-4)GlcNAc
# Procedure, shortened: as §1
# [17] = target: Gal(b1-3)GlcNAc(b1-2)Man(a1-3)[Gal(b1-3)GlcNAc(b1-2)Man(a1-6)]Man(b1-4)GlcNAc(b1-4)[Fuc(a1-6)]GlcNAc
# Procedure, shortened: as §1
# [18] = target: Gal(b1-3)[Fuc(a1-4)]GlcNAc(b1-3)Gal(b1-4)GlcNAc
# Procedure, shortened: as §1
# [19] = target: Gal(b1-3)[Neu5Ac(a2-6)]GlcNAc(b1-6)Gal(b1-4)Glc
# Procedure, shortened: as §1
# [20] = target: Gal(b1-4)GlcNAc(b1-3)Gal(b1-4)GlcNAc
# Procedure, shortened: as §1
# Gal4S(b1-4)GlcNAc = target: Gal4S(b1-4)GlcNAc
# Procedure, shortened: as §1
# Gal6S(b1-3)GlcNAc = target: Gal6S(b1-3)GlcNAc
# Procedure, shortened: as §1
# [21] = target: GalNAc(b1-3)Gal(a1-6)Gal(b1-4)Glc
# Procedure, shortened: as §1
# GalNAc(b1-4)GlcNAc = target: GalNAc(b1-4)GlcNAc
# Procedure, shortened: as §1
# GlcA(b1-3)GlcNAc = target: GlcA(b1-3)GlcNAc
# Procedure, shortened: as §1
# [22] = target: GlcNAc(a1-4)Gal(b1-4)GalNAc
# Procedure, shortened: as §1
# [23] = target: GlcNAc(a1-4)Gal(b1-4)GlcNAc(b1-3)Gal(b1-4)[Fuc(a1-3)]GlcNAc(b1-3)Gal(b1-4)[Fuc(a1-3)]GlcNAc
# Procedure, shortened: as §1
# [24] = target: GlcNAc(b1-4)[GlcNAc(b1-6)]GalNAc
# Procedure, shortened: as §1
# Man(a1-3)[Man(a1-6)]Man = target: Man(a1-3)[Man(a1-6)]Man
# Procedure, shortened: as §1
# [25] = target: Neu5Ac(a2-3)Gal(b1-3)[Neu5Ac(a2-3)Gal(b1-4)]GlcNAc
# Procedure, shortened: as §1
binder,measurement,setting,value
B1,glycan array binding signal (z-score),[1],-0.028
same,glycan array binding signal (z-score),[2],0.019
same,glycan array binding signal (z-score),[3],1.43
same,glycan array binding signal (z-score),[4],0.046
same,glycan array binding signal (z-score),[5],-0.156
same,glycan array binding signal (z-score),[6],0.795
same,glycan array binding signal (z-score),[7],0.409
same,glycan array binding signal (z-score),[8],0.681
same,glycan array binding signal (z-score),[9],15.5
same,glycan array binding signal (z-score),[10],6.28
same,glycan array binding signal (z-score),[11],0.088
same,glycan array binding signal (z-score),[12],-0.339
same,glycan array binding signal (z-score),[13],-0.173
same,glycan array binding signal (z-score),[14],0.082
same,glycan array binding signal (z-score),[15],0.339
same,glycan array binding signal (z-score),[16],0.14
same,glycan array binding signal (z-score),[17],0.051
same,glycan array binding signal (z-score),[18],0.099
same,glycan array binding signal (z-score),[19],-0.068
same,glycan array binding signal (z-score),[20],-0.157
same,glycan array binding signal (z-score),Gal4S(b1-4)GlcNAc,1.7
same,glycan array binding signal (z-score),Gal6S(b1-3)GlcNAc,-0.457
same,glycan array binding signal (z-score),[21],0.131
same,glycan array binding signal (z-score),GalNAc(b1-4)GlcNAc,-0.029
same,glycan array binding signal (z-score),GlcA(b1-3)GlcNAc,2.91
same,glycan array binding signal (z-score),[22],-0.278
same,glycan array binding signal (z-score),[23],1.2
same,glycan array binding signal (z-score),[24],-0.114
same,glycan array binding signal (z-score),Man(a1-3)[Man(a1-6)]Man,0.15
same,glycan array binding signal (z-score),[25],-0.369
